Experimental data: PubChem BioAssay (NCATS)
A number with no mark means an inactive call. Records with an inconclusive call do not appear. A call without a number means that no potency is given here. Active and inactive are the calls of the source. Calls follow the shape of the dose curve; as a rule, active = well fitted curve in the direction sought with a large enough effect; inconclusive = small, poorly fitted or top-dose-only effect, or another doubt; inactive = no such curve, though single readings can be large; an effect the other way counts as inactive or inconclusive.

Experiments:
[1] = molecular target: Glutathione peroxidase 1 (Homo sapiens) (UniProt P07203); test: Primary qHTS Assay for Inhibitors of Recombinant Selenoprotein Glutathione Peroxidase 1 (GPX1) (AID 1845191); conditions: recombinant GPX1, GR-coupled NADPH fluorescence, 15 min; series mostly up to 27.7 µM; also: nearly all actives have a fitted effect of over 65% in size
Glutathione peroxidase 1 (Homo sapiens), sequence (P07203 whole entry, looked up): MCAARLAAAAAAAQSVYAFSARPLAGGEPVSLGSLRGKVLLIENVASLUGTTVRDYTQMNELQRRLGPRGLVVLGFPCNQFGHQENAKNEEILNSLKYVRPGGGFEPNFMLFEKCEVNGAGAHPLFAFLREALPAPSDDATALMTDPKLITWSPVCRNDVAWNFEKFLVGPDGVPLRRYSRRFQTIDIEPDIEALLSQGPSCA
How it was run: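 NADPH consumption tracked by fluorescence at 340/450 nm between t=0 and t=15 min, room temperature. Final mix: 10 nM GPX1, 100 nM glutathione reductase, 1 mM GSH, 0.5 mM NADPH, 0.5 mM cumene hydroperoxide, 0.01% BSA; 30 min compound–enzyme preincubation.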

[2] = molecular target: Phospholipid hydroperoxide glutathione peroxidase GPX4 (Homo sapiens) (UniProt P36969); test: Primary qHTS Assay for Inhibitors of Recombinant Selenoprotein Glutathione Peroxidase 4 (GPX4) (AID 1845192); conditions: recombinant GPX4, GR-coupled NADPH fluorescence, 15 min; series mostly up to 27.8 µM; also: nearly all actives have a fitted effect of over 65% in size
Phospholipid hydroperoxide glutathione peroxidase GPX4 (Homo sapiens), sequence (P36969 whole entry, looked up): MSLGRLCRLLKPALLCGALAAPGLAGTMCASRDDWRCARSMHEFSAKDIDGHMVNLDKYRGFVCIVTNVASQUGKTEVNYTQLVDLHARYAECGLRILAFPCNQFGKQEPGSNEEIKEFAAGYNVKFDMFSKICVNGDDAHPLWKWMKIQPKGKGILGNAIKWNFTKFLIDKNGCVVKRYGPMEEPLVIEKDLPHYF
How it was run: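 NADPH consumption followed by fluorescence at 340/450 nm, t=0 and after 15 min at room temperature. Reaction started with cumene hydroperoxide (0.5 mM final) after 30 min compound–GPX4 preincubation; final 200 nM GPX4, 100 nM GR, 1 mM GSH, 0.5 mM NADPH.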

[3] = molecular target: Luciferin 4-monooxygenase (Photinus pyralis) (UniProt P08659); test: Primary firefly luciferase (FLuc) qHTS assay for identification of artifact compounds. (AID 1845220); conditions: purified firefly luciferase, luminescence, 5 min; series mostly up to 54.1 µM; also: nearly all actives have a fitted effect of over 60% in size; also: potency is read from the fitted curve at half-maximal effect
How it was run: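 Cell-free, 1536-well qHTS. Buffer pH 7.6 with 0.01% Tween-20 and 0.05% BSA; 10 uM D-luciferin, 10 uM ATP; 10 nM P. pyralis luciferase; luminescence after 5 min.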

[4] = Primary fluorescence-based thiol-reactive (MSTI) qHTS assay for identification of artifact compounds. (AID 1845221); conditions: MSTI thiol-reactivity probe, 1 h; series mostly up to 53.8 µM;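 also: thiol-reactive compounds lower the probe fluorescence signal; nearly all actives have a fitted effect of over 65% in size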
How it was run: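 Thiol-reactive compounds detected by quenching of 4 uM MSTI fluorescence (525/598 nm) after 1 h room-temperature dark incubation in PBS pH 7.4, 2% DMSO. qHTS titration; percent inhibition Hill-fitted against Acetyl-MSTI/MSTI controls.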

| SMILES | Potency [1] | Potency [2] | outcome [3] | activity change, negative = thiol reactive [4] | Potency [3] | Potency [4] | outcome [1] | activity change, negative = inhibition [2] |
| --- | --- | --- | --- | --- | --- | --- | --- | --- |
| CC1(C)CC[C@]2(C(=O)O[C@@H]3O[C@H](CO)[C@@H](O)[C@H](O)[C@H]3O)CC[C@]3(C)C(=CCC4[C@@]5(C)CC[C@H](O[C@@H]6O[C@H](C(=O)O)[C@@H](O[C@@H]7O[C@H](CO)[C@@H](O)[C@H](O)[C@H]7O)[C@H](O)[C@H]6O)C(C)(C)C5CC[C@]43C)C2C1 (stereo partly specified) | inactive | inactive | inactive [at 11.6 µM] | 348% [at 11.5 µM] | – | – | – | – |
| COC(=O)C1=CO[C@@H](O[C@@H]2O[C@H](CO)[C@@H](O)[C@H](O)[C@H]2O)[C@@H]2[C@@H](CO)[C@@H](O)C(O)[C@H]12 (stereo partly specified) | inactive | inactive | – | – | inactive | inactive | – | – |
| CCC(C)C(C(=O)O)N1Cc2c(OCC=C(C)C)c(C)c(OC)c(C(=O)O)c2C1=O (stereo unspecified) | inactive | inactive | – | – | inactive | inactive | – | – |
| CC(C)c1ccc2c(c1)C(O)CC1C(C)(C(=O)O)CCCC21C (stereo unspecified) | inactive | inactive | – | – | inactive | inactive | – | – |
| COc1cc(O)cc2c1C(=O)OC(C)C2 (stereo unspecified) | inactive | inactive | – | – | inactive | inactive | – | – |
| CC(C)NC(=O)c1ccc(C#Cc2ccncc2)cn1 | inactive | inactive | – | – | inactive | inactive | – | – |
| NC(=O)[C@@H]1CC[C@H](c2ccc(OCc3ccccc3F)cc2)N1 | inactive | inactive | – | – | 10.7 µM (active) | inactive | – | – |
| COc1cc(-c2ccc(O)cc2)c(OC)c(O)c1C1=CC(=O)OC1CC(=O)O (stereo unspecified) | inactive | inactive | – | – | inactive | inactive | – | – |
| CC[C@H](C)[C@H](NC(=O)[C@H](Cc1ccc(O)cc1)NC(=O)[C@@H](N)C(C)C)C(=O)N[C@@H](Cc1cnc[nH]1)C(=O)N1CCC[C@H]1C(=O)N[C@@H](Cc1ccccc1)C(=O)O | – | – | inactive [at 6.45 µM] | 19.3% [at 6.41 µM] | – | – | inactive [at 4.49 µM] | 4.63% [at 4.52 µM] |
